The results in this text go back to ChEMBL document CHEMBL4888484, “Replenishing the malaria drug discovery pipeline: Screening and hit evaluation of the MMV Hit Generation Library 1 (HGL1) against asexual blood stage Plasmodium falciparum ,using a nano luciferase reporter read-out” (2022).

Among all 150,000 compounds or so, about 540 (0.36%) showed an effect of 50% or more. What follows is part of a selection rich in strong results, with near analogues and random picks from the rest.

The test system of the assay is Plasmodium falciparum. The experiment in a line: Primary screen in NF54 nanoGlo assay, in single point, at 2uM, 72h; a lower Z score goes with more inhibition. The assay is classed as functional, Erythrocyte. As to conditions: timepoint 72 hour.
In general, % Inhibition refers to the drop in the measured response relative to a control, in per cent. For `COc1ccccc1-n1c(=O)[nH]c2nc(NCc3cccnc3)ncc2c1=O`, the “% Inhibition” value is 1% and the Z score worked out at -0.13.

Regarding `Oc1c2c(nc3ccccc13)CCCCC2`, the “% Inhibition” value was 25% and the Z score is -3.15.

As to `Cc1ccc(S(=O)(=O)N2CCO[C@@H](COc3ccccc3)C2)c(C)c1NS(C)(=O)=O`, the “% Inhibition” value was 0% and the Z score is given as 0.05.

For `O=C1c2ccccc2C(=O)N1Cc1cnc(N2CCCCC2)s1`, the “% Inhibition” value is listed as 45% and the Z score came out at 0.07.

`Oc1ccc2cc(CN3CCC[C@H](CN4CCCC4)C3)ccc2c1`: the “% Inhibition” value was 97% and the Z score is -3.

As to `Cc1cccc(CN(C(=O)C2CCCC2)c2ccc(CC(=O)NCCN3CCCC3)cc2)c1`, the “% Inhibition” value was 20% and the Z score worked out at -2.23.

Regarding `CC1CCC(C(C)C)C(OC(=O)COC(=O)c2ccncc2)C1` (stereo not drawn), the “% Inhibition” value is recorded as -10% and the Z score is given as 1.31.

In the case of `N#Cc1cccc(S(=O)(=O)N2CCCCCCC2)c1`, the “% Inhibition” value is recorded as 4% and the Z score worked out at -0.83.

Take `CCc1noc(-c2cccnc2-n2cnc(C(=O)NCc3ccccc3F)c2)n1`: the “% Inhibition” value is reported as 35% and the Z score is on record as -3.92.

For `COc1ccc(C[C@@H]2C3=C(CCCC3)CCN2C(=O)c2cc(C)on2)cc1`, the “% Inhibition” value stood at -5% and the Z score is 0.97.

`C[C@H]1COCCN1C(=O)CCc1ccco1`: the “% Inhibition” value was -2% and the Z score is on record as 0.25.

As to `O=C(NCCN1CCCC1)c1ccc2nc(-c3ccc(Cl)cc3)cn2c1`, the “% Inhibition” value is given as 75% and the Z score is listed as -6.47.

As for `CCN1CCN([C@H]2CCN(c3cc(Cl)ccc3C#N)C2)CC1`, the “% Inhibition” value is recorded as -9% and the Z score was determined as 1.34.

As for `CC(C)CNC(=O)[C@H](C)NCCn1cccn1`, the “% Inhibition” value came out at -2% and the Z score amounted to 0.23.

Consider `Cc1cc2[nH]c(=O)[nH]c2cc1S(=O)(=O)NC1CCCCC1`, for which the “% Inhibition” value is listed as -5% and the Z score was 0.69.

For the molecule `CC(C)c1cc(NCCCn2ccnn2)nc(N)n1`, the “% Inhibition” value turned out to be -5% and the Z score was 0.75.

`COC[C@H]1CCCN1S(=O)(=O)N1CCC(c2cc[nH]n2)CC1`: the “% Inhibition” value was determined as -7% and the Z score is 0.81.

For the molecule `O=C(N[C@@H](Cn1nccn1)c1ccccc1)c1cc(Br)ccc1Cl`, the “% Inhibition” value is reported as 57% and the Z score was -6.89.

Consider `Nc1c(S(=O)(=O)c2ccc(Cl)cc2)c2nc3ccccc3nc2n1Cc1ccc(F)cc1`, for which the “% Inhibition” value is listed as -2% and the Z score is 0.21.

In the case of `CN(Cc1cn(C)nn1)CC1CCOCC1`, the “% Inhibition” value was -11% and the Z score was 2.06.

`N#Cc1ccccc1OCCN1CCS(=O)(=O)CC1`: the “% Inhibition” value was -3% and the Z score is 0.38.

With `Cc1ccccc1S(=O)(=O)N1CCN(c2c(C)n(-c3ccccc3)c(=O)n(C)c2=O)CC1`, the “% Inhibition” value amounted to 36% and the Z score was -0.1.

As for `Cc1n[nH]c(C(=O)N2CCCCCC2)c1Br`, the “% Inhibition” value is on record as 3% and the Z score worked out at -0.33.

For the molecule `CCOC(=O)c1cn(CC)c2cc(NC3CCCCC3)c(F)cc2c1=O`, the “% Inhibition” value amounted to 67% and the Z score is -12.03.

Turning to `COc1ccc(-n2nc(C(=O)N3CCN(C)CC3)c(=O)n(Cc3cccc(C(F)(F)F)c3)c2=O)cc1OC`, the “% Inhibition” value is given as -2% and the Z score stood at 0.34.

Turning to `CCc1c(C(=O)N2CCC(c3ccnn3CCO)CC2)cnn1-c1cccc(Cl)c1`, the “% Inhibition” value is reported as -3% and the Z score was 0.24.

Consider `C[n+]1ccc(-c2ncc(-c3ccccc3)o2)c2ccccc21`, for which the “% Inhibition” value came out at 75% and the Z score was -5.73.
